Shn3 3UTR inh: reduction of Shn3 3'UTR firefly luciferase signal, primary screen, Schnurri-3 inhibitor project, cell-based, Clone20 osteoblasts, set 2. Clone20 osteoblast Shn3 3'UTR firefly luciferase, 24 h. inhibition, % at 12.5 µM. 360,000 tested, 0.52% active. AID 588674, 2011;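 active means mean inhibition of at least 75% with every replicate also reaching 75%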
KKLEB tox: cytotoxicity in KKLEB CF airway cells, primary screen, cytotoxicity control for CF NF-kB inhibitor project, cell-based, uHTS, fluorescence assay plates; KKLEB CF airway cells viability, ATPlite luminescence, overnight; hits give low values; cells stimulated with P. aeruginosa culture filtrate; activity change (cytotoxicity), % at 5 µM; 360,000 tested, 0.36% active; AID 602141, 2011;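 active means corrected activity change at or below -50% at 5 µM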
CF NFkB block: inhibitors of PAF-induced NF-kB signaling, primary screen, cell-based, GFP fluorescence, uHTS. 360,000 tested, 0.86% active. KKLEB NF-kB-GFP reporter, GFP fluorescence overnight. inhibition, % at 5 µM;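 active means at least 50% inhibition at 5 µM, scaled per plate between neutral and stimulator controls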;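 further: PAF is a Pseudomonas aeruginosa culture filtrate used as stimulus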
HIF-2a block: HIF-2a reporter inhibitors, primary screen, luminescence, 786-0 RCC cells | 360,000 tested, 0.72% active | AID 624352, 2012 | inhibition, % at 18.8 µM | 786-0 RCC cells HIF-2a reporter, luciferase luminescence, overnight;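 active means inhibition of the luminescence signal of 40% or more relative to plate controls, in a single-dose primary screen at 18.75 µM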
Peg3 promoter: Peg3 promoter-driven luciferase inhibitors, primary screen, cell-based, HeLa, luciferase luminescence; HeLa PEG-Prom luciferase reporter, overnight; inhibition, % at 20 µM; 360,000 tested, 1.7% active; AID 588405, 2011;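 active means inhibition of at least 50% at 20 µM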
MITF TRPM1 inh: inhibitors of MITF-dependent TRPM1 promoter reporter, primary screen, cell-based, SK-MEL-5, single point, luciferase. SK-MEL-5 TRPM1 promoter luciferase, 24 h. inhibition, % at 12.5 µM. 330,000 tested, 0.83% active;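 active means mean inhibition across replicates of 60% or more, whatever share of single replicates reaches that level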
Large screens that a line does not name were inactive; ! = not confirmed by another sample. A selection: hits, their analogues and other compounds. The true share with any hit is near 2.7%.

Cc1ccc(/C=N\NC(=O)CNC(=O)C23CC4CC(CC(C4)C2)C3)o1	none
COc1ccc(OCC(O)CNCCOc2ccccc2OC)c(C(C)(C)C)c1 (configuration not stated)	Peg3 promoter 63
COC(=O)c1c(N2C(=O)[C@H]3[C@@H](C2=O)[C@]2(C(=O)Nc4c(C)cccc42)N2CCC[C@@H]32)sc(C)c1C	Peg3 promoter 56
COc1ccc(CC(N)c2csc(NC(=O)c3cc(C(C)(C)C)nn3Cc3ccccc3)n2)cc1 (configuration not stated)	Shn3 3UTR inh 94, KKLEB tox -52, CF NFkB block 58, Peg3 promoter 100 (no result: MITF TRPM1 inh)
CCN1CCN(Cc2ccc(NC(=O)c3ccc(C)c(NC(=O)C4=NN(c5ccccc5)C(=O)C4)c3)cc2C(F)(F)F)CC1	none
COc1cc(C(=O)NCC(=O)Nc2ccc(F)c(F)c2)ccc1OCC(=O)N1CCOCC1	none
COc1ccc2c(c1)N(C)/C(=C/c1cccc[n+]1C)S2	Peg3 promoter 64
CN1CCN(C(=O)/C(=C/c2ccccc2F)NC(=O)c2ccccc2)CC1	none
CCC(=O)Nc1cc(SCCO)cc([N+](=O)[O-])c1	none
Nc1nc(Cl)cc(N2CCC(c3cc(-c4ccc(Cl)cc4)n[nH]3)CC2)n1	Shn3 3UTR inh 81, MITF TRPM1 inh 65
COc1ccc(CNCCC(c2ccc(OC(C)C)cc2)c2ccccc2OC)cc1 (configuration not stated)	Shn3 3UTR inh 96.5, Peg3 promoter 113.1
Cc1ccc(C(=O)OCC(=O)NCc2cccc(Cl)c2)cc1S(=O)(=O)N1CCCCC1	none
COc1ccccc1-c1cc(C(=O)Nc2cc(C)n(Cc3ccc(Cl)cc3)n2)no1	KKLEB tox -76.4, CF NFkB block 60.2
COc1ccc(C(=O)N=C2CCC(C#N)=C3c4cc(OC)c(OC)cc4CCN23)cc1	Peg3 promoter 51.1
CN(CC(=O)Nc1ccc(F)c(F)c1F)C(=O)c1cc(S(=O)(=O)N(C)C)ccc1N1CCCC1	none
O=C(Nc1cc(S(=O)(=O)N2CCOCC2)ccc1N1CCCCC1)c1cc(-c2ccccn2)nc2ccccc12	none
O=C1c2cccc3c([N+](=O)[O-])ccc(c23)C(=O)N1c1ccccn1	Peg3 promoter 94
CC(Oc1cccc2ccccc12)C(=O)N/N=C/c1cccnc1 (configuration not stated)	none
Oc1ccc(C2C[C@H]3CC[C@@H]2C3)cc1O (some centres not stated)	HIF-2a block 54.9
CCC(=O)NC(c1ccccc1OC)c1ccc2cccnc2c1O (configuration not stated)	Shn3 3UTR inh 89.4, MITF TRPM1 inh 66.0
Cc1ccc(N(C)S(=O)(=O)c2ccc3c(c2)NC(=O)C(C)S3)cc1 (configuration not stated)	none
COC(=O)[C@]12CCCCC=C1N(Cc1ccc3c(c1)OCO3)C(=O)[C@H](CC(=O)N1CCCCC1)C2	none (no result: Shn3 3UTR inh, KKLEB tox, CF NFkB block, Peg3 promoter, MITF TRPM1 inh)
Cc1ccc(OC(=O)c2oc3ccc(F)cc3c2C)c(C)c1	KKLEB tox -69, CF NFkB block 53
CC(C)Oc1ccc(CN2CCC2(C)C(=O)NCc2cccc3ccccc23)cc1 (configuration not stated)	none (no result: MITF TRPM1 inh)
C[n+]1ccc(/C=C/c2ccccc2O)c2ccccc21	none
c1ccc(-c2noc(-c3ccc4ccccc4c3)n2)nc1	Shn3 3UTR inh 88.6, KKLEB tox -90.7, HIF-2a block 88.0, Peg3 promoter 86.8, MITF TRPM1 inh 79.0
COc1cccc(CNCc2ccc(OC)cc2OC)c1	none
CC1=NOC(=O)/C1=C\c1ccc(-c2ccc(Br)cc2)o1	Peg3 promoter 89, MITF TRPM1 inh 79
COc1ccc(CC(=O)Nc2cccc(-c3nnc(-c4ccccc4)o3)c2)cc1OC	Peg3 promoter 100
CC(=NNc1ccc2ccccc2n1)c1ccccc1O	HIF-2a block 43.4 (no result: MITF TRPM1 inh)
N#CNC(=Nc1cccc(F)c1)SCc1ccccc1F	Peg3 promoter 73.8
CC(=O)Nc1cccc(-c2cn3ccccc3n2)c1	none
CCN1CCN(Cc2ccc(NC(=O)c3ccc(C)c(/C=C/c4cnc(Nc5cc(N6CCNCC6)nc(C)n5)cn4)c3)cc2C(F)(F)F)CC1	Shn3 3UTR inh 96, CF NFkB block 76!, Peg3 promoter 96, MITF TRPM1 inh 98
C[C@]12C=CC(=O)C=C1CC[C@@H]1[C@@H]2C(=O)C[C@@]2(C)[C@H]1CC[C@]2(O)C(=O)COC(=O)CCC(=O)O	none
NC(CCc1ccccc1)c1csc(NC(=O)Nc2ccccc2Oc2ccccc2)n1 (configuration not stated)	Shn3 3UTR inh 96, Peg3 promoter 118 (no result: MITF TRPM1 inh)
C=CC(=O)Nc1cccc(N(C)c2ccnc(Nc3ccc(N4CCN(C)CC4)cc3)n2)c1	CF NFkB block 61
CC(C)C1C(=O)N(Cc2cn(Cc3ccco3)nn2)CCS(=O)(=O)N1Cc1ccc(-c2cccc(N(C)C)c2)cc1 (configuration not stated)	none (no result: MITF TRPM1 inh)
O=C(N/N=C/c1ccc(Cl)cc1Cl)c1ccncc1	none
Cc1ccc(-c2nc(N)c3c(-c4ccc(C)cc4)nn(C(C)(C)C)c3n2)cc1	none
O=C(CCCc1ccccc1)NCCS(=O)(=O)N1CCN(c2ccccc2F)CC1	none
CCOC(=O)c1c(CSc2ccccc2)n(C)c2cc(Br)c(OC)c(O)c12	none
Cc1cccc(-c2nc3c(c(SCC(=O)N4CCOCC4)n2)Cc2c(CO)cnc(C)c2O3)c1	Peg3 promoter 67.6
COC(=O)c1c[nH]c2c1-c1cc(C(=O)OCc3ccccc3)n(S(=O)(=O)c3ccc(C)cc3)c1C(=O)C2=O	CF NFkB block 85.7, Peg3 promoter 81.9, MITF TRPM1 inh 112.0
Cc1ncc(NS(=O)(=O)c2ccc(N)cc2)nc1C	none
O=C(c1cc2cc(Br)ccc2o1)N1CCN(c2ccccc2)CC1	none
Oc1c(Cl)cc(Cl)cc1/C=N/Nc1ncc(Br)cn1	Shn3 3UTR inh 90.3, MITF TRPM1 inh 66.4
CC(=O)Nc1nc(SCC(=O)Nc2nnc(C)s2)[nH]c(=O)c1NC(=O)c1cccs1	none
CCOc1ccc(N(CC(=O)Nc2ccccc2OCC)S(=O)(=O)c2c(C)noc2C)cc1	MITF TRPM1 inh 64.8
CCn1c(=O)c2cc(C(=O)Nc3ccc(OC)cc3OC)sc2c2ccccc21	none
COc1cccc(C2=Nn3c(nnc3-c3ccccc3O)SC2)c1	none
